Assay outcomes from PubChem BioAssay.
The list is not random: actives were taken first. Their share in the collection is about 10%.
FLuc inh = Photinus pyralis luciferase inhibition | purified P. pyralis luciferase, luminescence, biochemical | AID 1347043 | hit rate 2.5% among 76,000 | Potency, µM (highest dose often 115 µM), usual class: inhibitors | P08659; further: nearly all actives have a fitted effect of over 65% in size
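Biochemical qHTS: compound (6-point titration) added to 10uM D-luciferin plus 10uM ATP in Tris acetate pH 7.5 buffer with Mg, Tween-20 and BSA, then purified enzyme at 10nM; light output imaged.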
GPT2 inhibitor = inhibitors of human GPT2 alanine aminotransferase | Q8TD30 | Recombinant GPT2, coupled pyruvate oxidase/HRP Amplex Red fluorescence | Potency, µM (doses to about 57.7 µM), for inactives: at the highest dose activity change, negative = inhibition, hits mostly inhibitors | hit rate 0.25% among 100,000; further: nearly all actives have a fitted effect of over 60% in size
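Inhibition is scored from Amplex Red fluorescence generated when pyruvate oxidase and HRP act on pyruvate released by GPT2. Reactions contain 10ng/uL enzyme, 250uM a-KG and 2mM L-alanine and run 30 min at room temperature.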
HEK293 tox = HEK 293 cell cytotoxicity. hit rate 6.6% among 94,000. AID 1345083. HEK 293 viability, ATP luminescence (CellTiter-Glo), 48-72 h. Potency, µM (titrated, usually from 115 µM), for the others: at the highest dose activity change, negative = cytotoxicity, most hits filed as inhibitors; further: nearly all actives have a fitted effect of over 60% in size
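Pintool-delivered compounds were incubated with HEK 293 cells (250 cells/well) at 37 degree Celsius for 48 or 72 hr. ATP-dependent luminescence (CellTiter-Glo) then reported remaining viable cells.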
NPR1 antag = blocks ANP-stimulated signaling of human Npr1 receptor; P16066; Potency, µM (doses to about 46.3 µM), for inactives: at the top dose activity change, negative = inhibition, actives largely listed as inhibitors; hit rate 1.6% among 76,000; HEK293 hNpr1 GloSensor cGMP, ANP-stimulated luminescence; AID 1347048; calls by dose curve; further: nearly all actives have a fitted effect of over 60% in size
Target sequence (P16066 whole entry, looked up): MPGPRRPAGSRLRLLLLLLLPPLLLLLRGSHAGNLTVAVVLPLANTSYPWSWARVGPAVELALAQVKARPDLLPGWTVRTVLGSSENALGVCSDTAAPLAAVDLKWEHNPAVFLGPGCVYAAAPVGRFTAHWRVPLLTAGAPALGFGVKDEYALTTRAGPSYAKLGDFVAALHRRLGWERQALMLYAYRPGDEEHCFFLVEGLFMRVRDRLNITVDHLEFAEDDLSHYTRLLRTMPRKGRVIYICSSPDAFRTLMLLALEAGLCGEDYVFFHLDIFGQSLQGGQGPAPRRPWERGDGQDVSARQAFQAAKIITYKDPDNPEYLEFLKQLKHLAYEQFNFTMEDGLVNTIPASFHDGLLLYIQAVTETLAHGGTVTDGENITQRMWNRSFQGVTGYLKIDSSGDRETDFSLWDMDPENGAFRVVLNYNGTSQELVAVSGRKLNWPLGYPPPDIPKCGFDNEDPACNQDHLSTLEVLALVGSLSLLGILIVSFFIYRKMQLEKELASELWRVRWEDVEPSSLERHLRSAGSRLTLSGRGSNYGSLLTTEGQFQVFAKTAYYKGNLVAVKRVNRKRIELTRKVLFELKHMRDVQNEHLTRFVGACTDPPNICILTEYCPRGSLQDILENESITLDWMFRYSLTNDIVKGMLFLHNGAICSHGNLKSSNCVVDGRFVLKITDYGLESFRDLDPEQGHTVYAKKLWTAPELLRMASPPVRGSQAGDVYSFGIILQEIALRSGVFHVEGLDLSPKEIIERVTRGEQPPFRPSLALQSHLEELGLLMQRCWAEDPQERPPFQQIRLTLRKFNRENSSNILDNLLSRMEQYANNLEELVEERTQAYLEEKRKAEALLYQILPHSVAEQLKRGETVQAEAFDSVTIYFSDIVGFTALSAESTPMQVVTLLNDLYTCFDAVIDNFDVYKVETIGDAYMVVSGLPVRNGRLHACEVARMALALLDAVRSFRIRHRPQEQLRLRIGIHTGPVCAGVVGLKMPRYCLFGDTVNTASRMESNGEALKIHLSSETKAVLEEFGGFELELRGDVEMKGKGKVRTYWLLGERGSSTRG
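HEK293 cells stably expressing human Npr1 and cGMP GloSensor pGS-40F, loaded 2 h with 2% GloSensor reagent, given compound 30 min at room temperature. Luminescence read before and 20 min after 0.1 nM hNppA.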
NIH3T3 tox = NIH 3T3 cell cytotoxicity | Potency, µM (highest dose often 96.7 µM), without a hit: at the top dose activity change, negative = cytotoxicity, usual class: inhibitors | NIH 3T3 viability, CellTiter-Glo ATP luminescence, 48-72 h | hit rate 4.3% among 94,000; further: nearly all actives have a fitted effect of over 55% in size
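Cytotoxicity was measured by CellTiter-Glo ATP luminescence after 48 or 72 h compound exposure at 37 °C. Mouse NIH 3T3 fibroblasts were seeded at 400 cells/well and dosed by 23 nL pin transfer.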
* marks the source's active call; other numbers are inactive results; i = inactive; u = inconclusive; x = no result shown; [ ] = dose if it differs, or a comment. Unless noted, the call rests on the fitted dose curve; in most records, active means well fitted curve in the direction sought with a large enough effect; inconclusive means small, poorly fitted or top-dose-only effect, or another doubt; inactive means no such curve, though single readings can be large; an effect the other way counts as inactive or inconclusive. On the % scale 0 is the no-effect control and ±100 the full control effect; potency means the concentration at half of the fitted maximal effect.

SMILES	FLuc inh	GPT2 inhibitor	HEK293 tox	NPR1 antag	NIH3T3 tox
COc1ccc(-c2nnc([C@H]3CCN(S(C)(=O)=O)C3)o2)cc1	i	0.7%[88.5 µM]	i	0.5%[70.6 µM]	-17.7%[138 µM]
CNC(=O)[C@@H]1CN(C(=O)CN2CCOCC2)C[C@H]1COC	i	u	-1.5%	-3.6%	-2.1%
CC(=O)NCCNC(=O)C[C@@H]1CCNC[C@@H]1Cc1cc(-c2ccccc2)on1	i	i	i	-0.9%[70.6 µM]	i
CCc1nc2c(c(-c3ccc(O)cc3)n1)CCN(Cc1ccccc1OC)CC2	i	-15.2%	u	3.0%	u
Cc1ccsc1C(=O)N1CCCN(c2cc(-c3ccc(Cl)cc3)[nH]n2)CC1	i	-13.8%	31.6µM*	u	u
Cc1nn(-c2ccccc2)c2c1C(C(C)C)N(C1CCN(C(=O)Cc3cccc(Cl)c3)CC1)C2=O (stereo not given)	x	x	-22.3%	x	-26.7%
Cc1cccc2c1O[C@H]1[C@H](CO)CN([S+](=O)([O-])c3cccs3)[C@@H]21	x	x	u	x	-29.6%
O=C1Nc2ccc(-c3cccc(C(F)(F)F)c3)cc2C(=O)N2CCN(C(=O)c3cccc(F)c3)C[C@H]12	u	-4.3%	31.6µM*	-3.6%	u
O=C(c1ccccc1F)N1CCC2(CC1)CC(=O)N(c1ccccc1)c1ccccc1O2	i	-1.6%	79.4µM*	21.2%	u
CCC(CC)n1c(=O)n(Cc2ccc(C(=O)N(C)C)o2)c2cc(C(=O)O)cnc21	i	-11.8%	-8.6%	-0.1%	-9.8%
Clc1cccc(CN2CC[C@H](c3nc4ccccc4s3)C2)c1	50.1µM*	-5.2%[88.5 µM]	100µM*	3.3%[70.6 µM]	u
COC(=O)[C@@H]1Cc2c([nH]c3ccccc23)[C@H]2C[C@H](NCCN3CCOCC3)C[C@@H](c3ccc(F)cc3)N21	i	i	20µM*	-25.1%	25.1µM*
Cc1ncc(-c2nc3cc(S(=O)(=O)NC(C)C)ccc3n2C(C)C)cn1	i	-15.2%	0.6%	7.7%	-5.8%
COc1cccc(-c2ccc(C(=O)N3CCC(C(=O)N4CCOCC4)CC3)cc2)c1	x	i	-11.3%	x	-22.5%
CC1=Nc2cc(C(=O)NCCCN(C)C)ccc2Sc2ccc(Cl)cc21	i	i	25.1µM*	-11.8%	22.4µM*
CCNC(=O)N1C[C@@H](Oc2ccccc2)C[C@@H]1C(=O)NCCOC	i	i	-0.8%	2.1%	-3.4%
COc1cccc(-c2cc3c(=O)n(CCNC(=O)COc4ccc(F)cc4)ccn3n2)c1	i	i	-4.5%	-28.6%	-2.7%
C[C@@H]1CN(c2cc(C3CC(O)C3)ncn2)C[C@H](C)O1 (stereo not given in full)	i	-29.4%[11.5 µM]	-10.8%	-0.1%	-13.4%
Cc1noc(C)c1CN1CCNc2cc(-c3ccccc3)ncc2C1	63.1µM*	3.3%[88.5 µM]	u	-0.5%[70.6 µM]	u
O=C(c1cnc2c(c1)CCCC2)N1CCCn2nc(CO)cc2C1	i	i	-3.9%	2.4%	5.0%
O=C(Nc1ccccc1)O[C@@H]1CO[C@H]2[C@@H]1OC[C@@H]2NC(=O)C1CCC1	i	-5.7%[88.5 µM]	u	u	-29.3%[174 µM]
O=C(Cc1ccccc1)N1CCC2(CC1)CN(Cc1ccccc1)CC2CO (stereo not given)	i	u	u	-21.7%	u
O=c1cc(N2CCOCC2)oc2c(-c3ccc(F)cc3)nccc12	i	2.0%[88.5 µM]	u	1.7%[70.6 µM]	31.6µM*
Cc1ccc(NC(=O)N2CCc3c(C(=O)N(C)C)cccc32)cc1	15.8µM*	2.6%	1.9%	-0.7%	u
COc1ccc(OC)c(-c2ncc3c(n2)OCCN(c2cccc(C(F)(F)F)c2)C3=O)c1	i	3.0%	-25.0%	-9.4%	u
SMILES	FLuc inh	GPT2 inhibitor	HEK293 tox	NPR1 antag	NIH3T3 tox
O=C(C1CC1)N1CCC2(CC1)CC(Cc1nc(-c3ccncc3)no1)CCO2 (stereo not given)	i	0.6%	44.7µM*	u	u
O=C1NCCOCCCN(C(=O)Nc2ccccc2)[C@H]2CCCC[C@@H]12	i	u	-2.3%	-8.0%	-2.3%
O=C(Nc1cccnc1)c1ccnc(-c2nnc3ccc(N4CCOCC4)nn23)c1	i	0.1%[88.5 µM]	-9.5%[172 µM]	9.1%[70.6 µM]	100µM*
Cn1ncc2c(C(=O)NCCc3ccccc3)cc(-c3ccc(C(F)(F)F)cc3)nc21	x	x	4.1%	x	-17.8%
Cn1nccc1CN1CCC2(COc3ccccc3C(=O)N2)C1 (stereo not given)	i	i	89.1µM*	6.8%[70.6 µM]	u
C#Cc1cccc(C(=O)N2CCC(Cc3ccc(Cl)cc3)(C(=O)OCC)CC2)c1	i	-13.9%	u	-4.7%	20µM*
Cc1ccc(OCc2nc(C3CN(C(=O)c4ccc(C)nc4)C3)no2)cc1	i	-14.0%	-12.0%	-10.2%	-14.0%
CC1(C(=O)NCCOc2ccccc2)CCCc2cnc(Nc3cccnc3)nc21 (stereo not given)	i	1.8%[88.5 µM]	100µM*	-15.7%[70.6 µM]	u
CC(C)(C)c1ccc(CCCc2nc(C3CCOC3)no2)cc1 (stereo not given)	i	u	u	u	u
COc1ccc(-c2cc(N3CCC(NC(=O)COc4ccccc4C)CC3)n[nH]2)cc1	i	u	u	u	25.1µM*
CC1(COc2ccccc2)COc2ccc(C(=O)Nc3ccc4[nH]ccc4c3)cc2N1 (stereo not given)	u	3.0%[88.5 µM]	44.7µM*	u	35.5µM*
CCOC(=O)C1(Cc2ccccc2C(F)(F)F)CCN(C(C)Cc2cccc(C)n2)CC1 (stereo not given)	i	1.2%	12.6µM*	u	28.2µM*
O=C(c1ccc2c(c1)N(C(=O)c1ccccc1)CC2)N1CCN(c2cccc(Cl)c2)CC1	i	-20.0%	31.6µM*	-25.2%	u
Cc1ccc(-n2nc(C)c([C@H]3C=C[C@@H](OC(=O)Nc4ccc(C(C)C)cc4)C3)c2C)cc1Cl	i	1.8%	28.2µM*	-12.5%	u
CC1(C)CNC(=O)c2nc(CCSCc3ccco3)[nH]c2C1	i	0.4%	0.3%	-1.1%	0.1%
O=C(c1ccc(Cl)cc1)N1CCN(c2cc(-c3ccc(F)cc3)[nH]n2)CC1	i	-0.7%	u	u	35.5µM*
CC(=O)NC1(C)CCCN(Cc2cc(-c3cccc(N(C)C)c3)cs2)C1 (stereo not given)	70.8µM*	i	63.1µM*	-0.8%[70.6 µM]	u
CCC(CC)n1c(=O)n(Cc2cc(C(C)C)no2)c2cc(C(=O)O)cnc21	i	0.1%	-22.6%	2.5%	79.4µM*
COc1ccc(-c2ccnc(-c3nnc(C)n3CCN(C)C)c2)cc1OC	i	-5.9%[88.5 µM]	-16.9%[172 µM]	5.6%[70.6 µM]	25.1µM*
Cc1nc(CN2C(=O)OC3(CCN(C(=O)c4scnc4C)CC3)C2(C)c2ccccc2)cs1 (stereo not given)	i	i	-14.0%	-0.6%	28.2µM*
Cc1ccccc1-c1cnc2[nH]cc(CC(=O)Nc3ccccc3)c2c1	i	i	u	u	39.8µM*
Cc1cc(C)c(CNC(=O)c2nc(-c3cccc(O)c3)cc3c2ccn3C)c(=O)[nH]1	i	-6.9%[88.5 µM]	u	-3.4%[70.6 µM]	25.1µM*
